Among the data in PubChem BioAssay (EPA / NIEHS) are outcome and AC50 values, retold here.

Usually AC50 stands for the midpoint of the concentration-response curve, whichever way the signal moves.

The target in test [1] is Nuclear respiratory factor 1 (Homo sapiens) (UniProt Q16656). The test is described as follows: ATG_NRF1_CIS: Attagene CIS-FACTORIAL HepG2 Assay for human Nuclear Respiratory Factor 1 (NRF1) Orphan Gene (AID 2282987). As to conditions: HepG2 NRF1 cis-element reporter, Attagene multiplex; actives raise or lower the signal. Put shortly:
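Endogenous NRF1-driven reporter transcription in transfected HepG2 cells after 24 h treatment. Readout: RT-PCR products, 6-FAM labelled and resolved by capillary electrophoresis; changes fitted both directions relative to DMSO.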

Test [2] in a line: ATG_NFI_CIS: Attagene CIS-FACTORIAL HepG2 Assay for human Nuclear Factor I (NFI) (AID 2282989). To be noted: HepG2 cis-regulatory reporter, NFI response element transcription; actives raise or lower the signal. The method, boiled down:
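Read-out: reporter mRNA via RT-PCR plus capillary electrophoresis with fluorescence detection. Transiently transfected HepG2 (endogenous TF activity on cis promoters), 24 h compound exposure; gain or loss of signal fitted against DMSO.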

Test [3] concerns the target Myc proto-oncogene protein (Homo sapiens) (UniProt P01106). The experiment in a line: ATG_Myc_CIS: Attagene CIS-FACTORIAL HepG2 Assay for human Myelocytomatosis (Myc) Proto-Oncogene Transcription Factor (AID 2282990). To be noted: HepG2, Attagene cis-reporter transcription factor activity; actives raise or lower the signal. The method, boiled down: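 DMSO-normalised, bidirectionally fitted reporter mRNA signal. HepG2 cells transfected with cis reporter constructs, treated 24 h; transcripts detected by RT-PCR, 6-FAM primer extension and CE.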

Test [4] in a line: ATG_NF_kB_CIS: Attagene CIS-FACTORIAL HepG2 Assay for human Nuclear Factor Kappa B (NF-kB) (AID 2282991). To be noted: HepG2 Attagene cis-factorial NF-kB reporter mRNA; actives raise or lower the signal. The method, boiled down: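 Readout is reporter transcript level, gain or loss versus DMSO, measured 24 h post-dose via RT-PCR, fluorescent labelling and capillary electrophoresis. Human HepG2 liver cells carried transiently transfected CIS reporter constructs reflecting endogenous factors.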

The nature of test [5]: ATG_NRF2_ARE_CIS: Attagene CIS-FACTORIAL HepG2 Assay for human Nuclear Factor Erythroid 2 Related Factor 2 (NFR2) response to Antioxidant Response Elements (ARE) (AID 2282992). To be noted: HepG2 Attagene ARE/NRF2 reporter, transcription factor activity; actives raise or lower the signal. Put shortly: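 Multiplexed reporter mRNA profiling in HepG2 after a 24 h chemical exposure. Curves fitted in both directions relative to DMSO negative control.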

Test [6] in a line: ATG_Oct_MLP_CIS: Attagene CIS-FACTORIAL HepG2 Assay for human Octamer-Binding Transcription Factor (Oct) (AID 2282993). To be noted: HepG2 Attagene cis-factorial Oct reporter, mRNA; actives raise or lower the signal. Put shortly:
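Read-out: reporter mRNA via RT-PCR plus capillary electrophoresis of 6-FAM-labelled fragments. Transiently transfected HepG2, 24 h exposure, endogenous TF activity on cis elements. Gain or loss of signal fitted relative to DMSO.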

Test [7] addresses Cellular tumor antigen p53 (Homo sapiens) (UniProt P04637). The experiment in a line: ATG_p53_CIS: Attagene CIS-FACTORIAL HepG2 Assay for human p53 Transcription Factor (AID 2282994). As to conditions: HepG2 p53 cis-element reporter, Attagene mRNA; actives raise or lower the signal. The method, boiled down:
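Multiplexed reporter mRNA assay in human HepG2 liver cells; cis-regulated units report endogenous factor activity. Values come from bidirectional curve fitting against DMSO negative control after 24 h treatment.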

Each structure is given as a SMILES string. Active and inactive are the calls of the source. How the source made its calls: active means hit-call score of the fitted dose curve at least 0.9, where 1 is the maximum; inactive means score below 0.9.

Myc proto-oncogene protein (Homo sapiens), sequence (P01106 whole entry, looked up): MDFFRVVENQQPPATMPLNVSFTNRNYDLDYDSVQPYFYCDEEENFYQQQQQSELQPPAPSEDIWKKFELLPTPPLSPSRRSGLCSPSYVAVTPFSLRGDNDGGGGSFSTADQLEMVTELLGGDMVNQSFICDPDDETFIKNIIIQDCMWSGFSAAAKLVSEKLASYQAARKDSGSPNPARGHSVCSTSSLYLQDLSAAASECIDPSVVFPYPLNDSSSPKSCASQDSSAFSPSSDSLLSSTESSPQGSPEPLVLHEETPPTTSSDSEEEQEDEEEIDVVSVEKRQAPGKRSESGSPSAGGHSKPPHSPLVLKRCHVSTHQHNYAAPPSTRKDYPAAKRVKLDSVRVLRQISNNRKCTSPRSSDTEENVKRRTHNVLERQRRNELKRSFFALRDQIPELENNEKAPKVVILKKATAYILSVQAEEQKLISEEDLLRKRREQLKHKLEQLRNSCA
Cellular tumor antigen p53 (Homo sapiens), sequence (P04637 whole entry, looked up): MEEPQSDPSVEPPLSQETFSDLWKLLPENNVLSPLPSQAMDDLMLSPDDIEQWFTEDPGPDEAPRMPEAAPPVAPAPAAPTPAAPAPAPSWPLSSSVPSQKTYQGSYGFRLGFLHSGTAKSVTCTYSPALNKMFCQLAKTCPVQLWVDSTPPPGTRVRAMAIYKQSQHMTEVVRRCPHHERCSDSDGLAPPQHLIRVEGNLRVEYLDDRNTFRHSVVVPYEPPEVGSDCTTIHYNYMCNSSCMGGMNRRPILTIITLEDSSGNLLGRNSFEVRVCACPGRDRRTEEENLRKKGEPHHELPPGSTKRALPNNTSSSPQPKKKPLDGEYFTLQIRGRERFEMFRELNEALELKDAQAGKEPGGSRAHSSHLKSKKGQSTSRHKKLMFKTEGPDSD
Nuclear respiratory factor 1 (Homo sapiens), sequence (Q16656 whole entry, looked up): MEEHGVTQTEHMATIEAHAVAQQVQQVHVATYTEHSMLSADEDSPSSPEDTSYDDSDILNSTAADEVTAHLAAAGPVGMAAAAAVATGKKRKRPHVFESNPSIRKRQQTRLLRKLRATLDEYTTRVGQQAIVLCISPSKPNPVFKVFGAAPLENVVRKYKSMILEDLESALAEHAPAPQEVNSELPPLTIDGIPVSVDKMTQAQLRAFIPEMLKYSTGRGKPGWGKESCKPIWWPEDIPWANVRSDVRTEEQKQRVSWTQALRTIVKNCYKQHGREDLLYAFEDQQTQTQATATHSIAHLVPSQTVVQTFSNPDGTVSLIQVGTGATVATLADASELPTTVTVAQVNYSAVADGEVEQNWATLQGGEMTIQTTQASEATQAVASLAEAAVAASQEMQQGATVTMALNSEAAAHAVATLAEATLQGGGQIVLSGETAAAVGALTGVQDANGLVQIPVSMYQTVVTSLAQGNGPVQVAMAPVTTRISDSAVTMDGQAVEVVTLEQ

Consider `CC(=O)CCC1=C(C)CCCC1(C)C`, for which the call in test [1], in test [2], in test [3], in test [4] and in test [6] was inactive. Further, the AC50 in test [5] is 49.1 µM (active).

For `CCCCC(CC)COS(=O)(=O)O` (stereo not given), the compound was called inactive in test [1], in test [2], in test [3], in test [4], in test [5] and in test [6].

For `O=C(Nc1ccccc1)c1cc(Cl)ccc1O`, the compound was called inactive in test [1], in test [3], in test [4] and in test [7]. In addition, the AC50 in test [2] was 5.49 µM (active); in test [5] it was 2.35 µM (active); in test [6], 15.1 µM (active).

`CC(C)(O)Cc1ccccc1`: the result in test [1], in test [2], in test [3], in test [4], in test [5] and in test [6] was inactive. Besides, the compound was classed as inactive in test [7].

On to `CCCC/C=C/C=C\C=O`, for which the call in test [1], in test [2], in test [3] and in test [6] was inactive. For the same compound, the results for the AC50 in test [4], in test [5] and in test [7] were 63.8 µM (active), 41.3 µM (active) and 165 µM (active), respectively.

Turning to `Cc1c[nH]c(=O)[nH]c1=O`, the call in test [1], in test [2], in test [3], in test [4], in test [5] and in test [6] was inactive. Further, in test [7], the compound was called inactive.

In the case of `CCC[Si](OC)(OC)OC`, the outcome in test [1], in test [2], in test [3], in test [4], in test [5] and in test [6] was inactive. In addition, the compound was classed as inactive in test [7].

Regarding `CCOB(OCC)OCC`, the outcome in test [1], in test [2], in test [3], in test [4], in test [5] and in test [6] was inactive. Also, the compound was classed as inactive in test [7].

Regarding `C=C(C)OC(C)=O`, the compound was classed as inactive in test [1], in test [2], in test [3], in test [4], in test [5] and in test [6]. Also, the compound was called inactive in test [7].

For `CC1(C)C(=O)N(CO)C(=O)N1CO`, the compound was called inactive in test [1], in test [2], in test [3], in test [4], in test [6] and in test [7]. The AC50 in test [5] was 26.1 µM (active).

For `CC(=O)OC(C)c1ccccc1` (stereo not given), the result in test [1], in test [2], in test [3], in test [4], in test [5] and in test [6] was inactive. Further, the compound was classed as inactive in test [7].

As to `CCCCCC[C@@H](O)C/C=C\CCCCCCCC(=O)OCC(O)CO` (stereo not given in full), the concentration at half-maximal activity (AC50) is 179 µM (active) in test [1], 162 µM (active) in test [3], 87.9 µM (active) in test [5] and 181 µM (active) in test [7]. The outcome in test [2], in test [4] and in test [6] was inactive.

Regarding `CCOC(=O)c1ccc(C)cc1`, the compound was classed as inactive in test [1], in test [2], in test [3], in test [4], in test [5] and in test [6]. Further, the call in test [7] was inactive.

Regarding `CC(=O)c1ccccc1O`, the call in test [1], in test [2], in test [3], in test [4], in test [5] and in test [6] was inactive. Further, in test [7], the compound was classed as inactive.

`CCCC(CC)c1ccccc1` (stereo not given): the AC50 in test [1] was 158 µM (active); in test [2], 181 µM (active); in test [5] it was 165 µM (active). Further, the outcome in test [3], in test [4], in test [6] and in test [7] was inactive.

For `CCC(C)C(=O)OC` (stereo not given), the result in test [1], in test [2], in test [3], in test [4], in test [5] and in test [6] was inactive. In addition, in test [7], the compound was classed as inactive.

In the case of `CCCCCCCCCCCCCC(=O)OC(C)C`, the result in test [1], in test [2], in test [3], in test [4], in test [5] and in test [6] was inactive. Moreover, the outcome in test [7] was inactive.

Take `CC1C(C)(C)C2=C(C(=O)CCC2)C1(C)C` (stereo not given): the result in test [1], in test [2], in test [3], in test [4], in test [5] and in test [6] was inactive. For the same compound, the result in test [7] was inactive.

For `C=Cc1ccc(OC(C)=O)cc1`, the outcome in test [1], in test [2], in test [3], in test [4] and in test [7] was inactive. Further, the results for the AC50 in test [5] and in test [6] were 6.87 µM (active) and 55.4 µM (active), respectively.

Regarding `C[Si]1(C)O[Si](C)(C)O[Si](C)(C)O[Si](C)(C)O[Si](C)(C)O1`, the outcome in test [1], in test [2], in test [3], in test [4], in test [5] and in test [6] was inactive. Besides, the outcome in test [7] was inactive.

As for `CCCCNC(=S)NCCCC`, the outcome in test [1], in test [2], in test [3], in test [4], in test [5] and in test [6] was inactive. The compound was called inactive in test [7].

For `CC(=O)CCC=C(C)C`, the compound was called inactive in test [1], in test [2], in test [3], in test [4], in test [5] and in test [6]. Besides, the compound was called inactive in test [7].

Regarding `CCCCOCCOCCOC(C)=O`, the call in test [1], in test [2], in test [3], in test [4], in test [5] and in test [6] was inactive. Besides, the outcome in test [7] was inactive.

`CC(C)CC(=O)OCc1ccccc1`: the compound was classed as inactive in test [1], in test [2], in test [3], in test [4], in test [5] and in test [6]. The outcome in test [7] was inactive.

In the case of `COCC(=O)O`, the outcome in test [1], in test [2], in test [3], in test [4], in test [5] and in test [6] was inactive. Besides, the compound was called inactive in test [7].

Take `Nc1ncnc2nc[nH]c12`: the outcome in test [1], in test [2], in test [3], in test [4], in test [5] and in test [6] was inactive. For the same compound, the outcome in test [7] was inactive.

As to `N#Cc1ccc(C2CCCc3cncn32)cc1` (stereo not given), the call in test [1], in test [2], in test [3], in test [4], in test [5] and in test [6] was inactive. In addition, the call in test [7] was inactive.

With `CC1CCC(C(C)(C)S)C(=O)C1` (stereo not given), the compound was classed as inactive in test [1], in test [2], in test [3], in test [4], in test [5] and in test [6]. In test [7], the compound was called inactive.

On to `CC(=O)OCC=C(C)C`, for which the call in test [1], in test [2], in test [3], in test [4], in test [5] and in test [6] was inactive. The result in test [7] was inactive.

Take `CC(=O)c1ccc(S(=O)(=O)NC(=O)NC2CCCCC2)cc1`: the compound was classed as inactive in test [1], in test [2], in test [3], in test [4], in test [5] and in test [6]. In test [7], the compound was classed as inactive.

With `CN(C)Cc1cc(CN(C)C)c(O)c(CN(C)C)c1`, the compound was called inactive in test [1], in test [2], in test [3], in test [4], in test [5] and in test [6]. Also, the compound was classed as inactive in test [7].
